Values joined by “and” are separate entries in the source; they are usually repeats but may differ in a detail not shown here. Identical values can stand only once. The panel holds about 83,000 compounds, 20% with a hit somewhere; the sample as a whole holds those more often.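 Negative percent growth values reflect cell death: -40 means 40% of the cells present at the start died, and -100 means all died.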 Active and inactive are the calls of the source. How the source made its calls: active means growth percent below 10; inactive means the rest.
test system: UACC-62 melanoma; assay: NCI-60 one-dose screen, 48 h (100 = growth as untreated, 0 = no growth, -100 = all killed); details: 10 µM unless noted

| SMILES | growth |
| --- | --- |
| COC(=O)C(=O)C(C(=O)C(=O)Nc1ccccc1C(C)=O)c1nc2ccc(C(=O)c3ccccc3)cc2[nH]c1=O (stereo not drawn) | 48.7% [100 µM] (inactive) and 10.4% [100 µM] (inactive) |
| NNc1[nH]c(=S)[nH]c1C(N)=O | 98.3% [100 µM] (inactive) and 90.9% [100 µM] (inactive) |
| O=C(Nc1cccc(NC(=O)C(=O)C2CCC3=C(Sc4ccccc4N3)C2=O)n1)C(=O)C1CCC2=C(Sc3ccccc3N2)C1=O (stereo not drawn) | 50.7% [100 µM] (inactive) and -46.3% [100 µM] (active) |
| C=C(C)C(=O)OC1CC2(C)OC(=CC2=O)C(C)CC2OC(=O)C(=C)C12 (stereo not drawn) | -97% [100 µM] (active) |
| Cc1cc(S(=O)(=O)O)c(NC(=O)c2oc3cc(O)ccc3c(=O)c2C)cc1Cl | 85.1% [100 µM] (inactive) and 89.4% [100 µM] (inactive) |
| CCCCC1C(=O)N(c2ccc(S(=O)(=O)Nc3ccccn3)cc2)N(c2ccc(O)c(C(=O)O)c2)C1=O (stereo not drawn) | 105% [100 µM] (inactive) and 96.1% [100 µM] (inactive) |
| CCCCCCCCCCCCC/C=C/[C@H]1[C@@H](C(=O)OC)N1S(=O)c1ccc(C)cc1 (stereo partly drawn) | 64.8% [100 µM] (inactive) and 3.51% [100 µM] (active) |
| CC(C)CCCC(C)[C@H]1CC[C@H]2[C@@H]3CC[C@H]4C[C@@H](CCC=C(c5cc(Cl)c(O)c(C(=O)O)c5)c5cc(Cl)c(O)c(C(=O)O)c5)CC[C@]4(C)[C@H]3CC[C@]12C (stereo partly drawn) (tested in a mixture with another compound) | 72.7% [50 µM] (inactive) and 21% [50 µM] (inactive) |
| COc1ccc2cc1Oc1ccc(cc1)CC1c3cc(OC)c(cc3CCN1C)Oc1c(OC)c(OC)cc3c1C(C2)N(C)CC3 (stereo not drawn) | -46.8% [75 µM] (active) and -87.8% [75 µM] (active) |
| C=C(CCC(C(=O)O)C1CCC2(C)C3=C(CCC12C)C1(C)CCC(O)C(C)(C)C1CC3)C(C)C (stereo not drawn) | -50.9% [100 µM] (active) and -100% [100 µM] (active) |
| Cc1cc2nn(C3CCCO3)nc2cc1C (stereo not drawn) | 70.8% [100 µM] (inactive) and 101% [100 µM] (inactive) |
| Cc1ccc(F)cc1NC(=O)O/N=C(\Cl)C(C)C | 82.6% [100 µM] (inactive) and 60.7% [100 µM] (inactive) |
| CCC/C(Cl)=N/OC(=O)Nc1cccc(F)c1 | -86.8% [100 µM] (active) and -100% [100 µM] (active) |
| COc1cc2c(cc1C1COc3cc4occc4cc3C1=O)OCO2 (stereo not drawn) | 62.1% [100 µM] (inactive) and 73.4% [100 µM] (inactive) |
| Cc1ccc(C)c(NC(=O)/C(=N\N)C(c2cnc3ccc([N+](=O)[O-])cc3n2)[N+](=O)[O-])c1 (stereo not drawn) | 46.3% [100 µM] (inactive) and 15.7% [100 µM] (inactive) |
| CCOC(=O)c1cc(C)nc2c1c(=O)n(-c1ccccc1)c(=O)n2CCCCN1CCN(c2ncccn2)CC1 | 97.1% [100 µM] (inactive) and 82.3% [100 µM] (inactive) |
| CC/C(Cl)=N\OC(=O)Nc1ccc(OC)cc1 | -92.2% [100 µM] (active) and -94.2% [100 µM] (active) |
| CCOc1cc2c(cc1O)C=C[C@@H]1[C@@H]2CC[C@]2(C)[C@@H](O)CC[C@@H]12 | -65.7% [100 µM] (active) and -100% [100 µM] (active) |
| CCCCCC(O)(CCCCC)CCCCCCCCC1=C(O)c2ccccc2C(=O)C1=O | -74.8% [100 µM] (active) and -14.4% [100 µM] (active) |

| SMILES | growth |
| --- | --- |
| COC(=O)/C(=N\NC(=S)NN)C(C(=O)OC)C(=O)C(=O)Nc1cccc(C(F)(F)F)c1 (stereo not drawn) | 98.2% [100 µM] (inactive) and 59.6% [100 µM] (inactive) |
| O=C(O)c1n[nH]nc1Cl | 43.6% [100 µM] (inactive) and 103% [100 µM] (inactive) |
| C=C1C(=O)O[C@H]2C[C@@]3(C)[C@H](O)CCC(=C)[C@@H]3[C@@H](OC(C)=O)[C@H]12 | -98.5% [100 µM] (active) and -92.2% [100 µM] (active) |
| COc1cc([C@H]2OC[C@@H]3C(c4cc(OC)c5c(c4)OCO5)OC[C@H]23)cc(OC)c1OC (stereo partly drawn) | 66.5% [100 µM] (inactive) and 25.8% [100 µM] (inactive) |
| COc1cc2c3cc1Oc1c(OC)c(OC)cc4c1C(Cc1ccc(O)c(c1)-c1cc(ccc1OC)CC3N(C)CC2)N(C)CC4 (stereo not drawn) | -88% [100 µM] (active) and -95.6% [100 µM] (active) |
| COc1ccc(N=C(C)C(C)=Nc2ccc(OC)cc2)cc1 | 9.18% [100 µM] (active) and 4.99% [100 µM] (active) |
| CO/C(N)=C(\C#N)N=Cc1ccc2ccccc2c1 | -20.4% [100 µM] (active) and 1.77% [100 µM] (active) |
| C[C@@H]1C[C@@H]2OC(=O)[C@]3(C)[C@H]2[C@@H](OC3(C)O)[C@]2(C)C(=O)C=C[C@@H]12 (stereo partly drawn) | -84.2% [100 µM] (active) and -97.9% [100 µM] (active) |
| N#Cc1n[nH]n(-c2ccccc2)c1=O | 91.7% [100 µM] (inactive) and 100% [100 µM] (inactive) |
| CC(=N\N=C\c1ccccn1)/C(C)=N/N=C/c1ccccn1 | 86% [100 µM] (inactive) and 54.1% [100 µM] (inactive) |
| CCn1c2c(c3ccccc3c1=O)C(=O)c1ccccc1-2 | 62.3% [100 µM] (inactive) and 2.6% [100 µM] (active) |
| Cc1ccc(NC2=N/C(=C/c3ccccc3)C(Cl)=N2)cc1 | 27.6% [100 µM] (inactive) and 12% [100 µM] (inactive) |
| C=C1CC2(C)CCC(OC(=O)C3(C)OC3C)C(C)(OC(C)=O)C2CC1=C(C)C (stereo not drawn) | 75.8% [100 µM] (inactive) and 12.7% [100 µM] (inactive) |
| Cc1ccc(OCC2OC(n3cnc4c(Cl)nc(Cl)nc43)CC2Oc2ccc(C)cc2)cc1 (stereo not drawn) | -90.8% [100 µM] (active) and -89.2% [100 µM] (active) |
| C/C(O)=C/c1nc2sc(C)c(C)c2c(=O)s1 | 19.1% [100 µM] (inactive) and 37.1% [100 µM] (inactive) |
| COc1ccccc1-c1n[nH]c(-c2ccccc2O)n1 | 62.2% [100 µM] (inactive) and 50.3% [100 µM] (inactive) |
| N#Cc1nc(C(F)(F)F)oc1N | 57.6% [100 µM] (inactive) and 93.3% [100 µM] (inactive) |
| COC(=O)C(C(=O)C(=O)Nc1c(C)cccc1C(C)(C)C)c1nc2ccc(Cl)cc2[nH]c1=O (stereo not drawn) | 68% [100 µM] (inactive) and 84.1% [100 µM] (inactive) |
| C/C=C1\NC(=O)[C@H]2CSSCCC=C[C@H](CC(=O)N[C@H](C(C)C)C(=O)N2)OC(=O)[C@H](C(C)C)NC1=O | -83.2% [0.1 µM] (active) and -98.1% [0.1 µM] (active) |
